In all, about 1,800 sequences were measured (“median log2 fold change of GCK-ALFA target abundance (FLAG IP / Myc IP barcode read proportion)”: median about 0.14, lowest 2% from about -0.84 on). Many of the other results were omitted from the sample, so the lowest values are more common in it than they were.
T1: TRAF2, Q12933
T1 chain: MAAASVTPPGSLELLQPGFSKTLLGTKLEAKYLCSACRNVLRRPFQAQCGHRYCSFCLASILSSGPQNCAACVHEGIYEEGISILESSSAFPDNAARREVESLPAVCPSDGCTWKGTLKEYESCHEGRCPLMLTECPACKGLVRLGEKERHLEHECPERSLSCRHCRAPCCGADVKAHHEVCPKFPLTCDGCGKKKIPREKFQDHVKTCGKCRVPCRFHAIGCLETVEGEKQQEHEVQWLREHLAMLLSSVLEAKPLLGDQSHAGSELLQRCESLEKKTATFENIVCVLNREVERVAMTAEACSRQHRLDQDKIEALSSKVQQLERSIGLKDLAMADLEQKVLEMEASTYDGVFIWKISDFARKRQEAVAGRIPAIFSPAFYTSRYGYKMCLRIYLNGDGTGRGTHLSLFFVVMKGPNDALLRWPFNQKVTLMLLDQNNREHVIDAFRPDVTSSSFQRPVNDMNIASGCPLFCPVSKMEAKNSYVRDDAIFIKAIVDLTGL

B1: traf2_out_13_95_1105 (protein)
chain: SAETAEKIMEVADEMLEKSEKLLEELLKIAKEKGKLVEEVQEALDLARYRSINEAIHKLKELAKKYPEFKEEFEATIKELEELKREAGRKVAEILKEEKE
B2: traf2_out_13_95_1154 (protein)
chain: SKELAEKIMEIADKMLDKSKEILKELLEIAKKKGKLEEEVQEALYLAETRSINEAIHKLKELAKKYPEFKEELEKAIKELEELKREAGKEVAKLIKEEKE
B3: traf2_out_13_95_1160 (protein)
chain: SKELAKKIMEIADEMLDESEKILEELLKIAKEKGKLEKEVQEALDLARYRSINEAIHKLEELAKKYPEFKEEFEKAIKKLKELKREAGKKVAKLIKEEEE
B4: traf2_out_17_162_1603 (protein)
chain: SSLEKKKEELLKKKEELKEELKRLTEKLKNIEKLSKEELSDLLVEASEKKREALEALEKIEELKDELDPEEYEKLSTEFEELAEEFQRIANKFYKELEKK
B5: traf2_out_6_156_2407 (protein)
chain: MVEEIFEEAMKEIKELIKKLSEASEEKKISYISKIAGTFYRALQRLREAGASVEELEEFIKRMMEKIKEWLDEEGLPEDIKNLILSSLKAVGDVALEEAK
B6: traf2_out_17_162_1641 (protein)
chain: SAAEELRKRLLEELERLEKELKELEEKSKKIDEYTKEELSDLIVEASEARRRARELIEEVDRNRSLLDPEEYEELKKRLEEIAERLNRIAQKFYDKYLEL
B7: traf2_out_17_162_1479 (protein)
chain: MSIEEKVERLERELEELEEEARRLREELERLEEKSKEEITDLLVEVSEARRRALELAEEFEELAPEIGEEKARELADRAREIAEELQRIANEIYKELEKK
B8: traf2_out_17_60_1760 (protein)
chain: GPEERKKELAEEARRKIEEARRLVEEVRKKLEAGTLTADEAMDYLVELSEKRRELRRLAEELRAEGPEFEPLIEELERAIEEVERTMNEVGKELERLLAA
B9: traf2_out_6_3_2512 (protein)
chain: EEEEERKRNEEALEEAAEMSLETIKIAAETTLKELEKAVEDPNATETDFLAYKSSLNLLLEIMKKHAEKHPEEKEEAEKFIEEMKKKLEELEKEWKKKRA
B10: traf2_out_20_3_2213 (protein)
chain: DELVAAVREQLAKIRELLEQARPRLAPEDYARLNALLARAEEALETDPSDALVALSELRRALLELAERARAAGDEELAKLLEEAAEAANKAANLVMQLLE
B11: traf2_out_17_162_1579 (protein)
chain: SELEEKLKELEEKLKELEKELKRFKEELKNLENKSKEELTDLLVEVSEARREALQLAEELKKLEKEIGEEKAKELIEKAEEIAEEFQRIANEIYKELLKK
B12: traf2_out_6_156_2416 (protein)
chain: MVEEILKEALEKVKELIKELAKAPESKKIQYISKIAGTAYRALQKLREAGASLEEIEEFAKRFLEETKKLAKEAGLPEDTINLLLSALQAVFDVAIAEAK
B13: traf2_out_6_3_2523 (protein)
chain: SEESLREDARRVLEGMGITTAEQLRRLVRAEVNAVRRLVSRPDTDEADLAGAESVLALAEAVVDVAAEELPDLTEEQVAELRALIEEARKLVEEKRAELA
B14: traf2_out_17_178_1720 (protein)
chain: SKEEYRKKISELTDKLIDLAEAAAARLLALARAEGTLSPEELAALEAARRRGSPNDTLALMRRVAPRLRSAAEAEALLADFEAQSKALAKEIAELYEKYE
B15: traf2_out_13_95_1096 (protein)
chain: SKELAEKIMEIADKMLDEVEKLLEELLKEAKKAGKLEEEVTEALNLARYRSINEAIHLLEELAKKHPEFKELYEKTIKEIKEIIKEAGKEVAKLIKEEKE
B16: traf2_out_13_95_1103 (protein)
chain: SEETAKKIMEVADKMLDKVEELLEKLLEKAKKAGKLEEEIEKALHLARYQSINEAIHLLKELAKKYPEFKEELEETIKEIEALRKQAGKEVAKIIKEEKE
B17: traf2_out_6_3_2524 (protein)
chain: SEESLRADARKILEGMGITTAEQLRTLVTAEVNAVRQLVSRPDTDRADLAGARSVLALSRAIVDVAAETLPDLTPEQVAALRALIAAAEELIAAREAELA
B18: traf2_out_16_104_1376 (protein)
chain: SAATDAAFQAIIARLEAIAERAQRLANELMKLYEKASPEEKEKISDALVEVSELRRRALAAAEAVRQAQAAGGDLAEAQATLAELEARLAEAEARVEELK
B19: traf2_out_11_169_872 (protein)
chain: KEAEKNRKLNDFALELNDEAKEKLKEFALKLAKELGLDVEEVKKIFEENKNKSLSAVAAALIKYFKEKGKEDAAAKIEKKYEELKEEINKKTSEKIKELE

Target: T1, TRAF2, Q12933
Assay: median log2 fold change of GCK-ALFA target abundance (FLAG IP / Myc IP barcode read proportion) (log2 ratio); each designed protein is fused to an ALFA-tag nanobody in HEK293 cells to bring the named protein to FLAG-tagged glucokinase (GCK); Myc marks an untargeted standard; higher = target protein stabilised (more abundant)
Details: target protein: 3xFLAG-MCP-GCK-ALFA reporter; HEK293 landing pad (RPLP)
Procedure, shortened: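 Sequencing of reverse-transcribed, amplified circular RNA barcodes from anti-FLAG and anti-Myc immunoprecipitates provided the readout for an ALFA-nanobody-fused binder library recombined into HEK293 landing-pad cells. Those cells were induced with 2 μg mL^−1 doxycycline, transfected with a plasmid expressing a FLAG-tagged target and a Myc-tagged standard, and lysed after 48 h. Target abundance is the per-binder median log2 ratio of FLAG to Myc barcode read proportions. Only barcodes at a proportion of ≥10^−7 in both replicates and binders with ≥3 barcodes per replicate were kept, with a 10^−6 pseudocount added before the two replicates were pooled.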

| Binder | median log2 fold change |
| --- | --- |
| B1 | -0.477 |
| B2 | -0.148 |
| B3 | -1.21 |
| B4 | 0.253 |
| B5 | 0.175 |
| B6 | 0.177 |
| B7 | 0.0731 |
| B8 | 0.112 |
| B9 | 0.417 |
| B10 | 0.129 |
| B11 | 0.462 |
| B12 | -0.0768 |
| B13 | -0.222 |
| B14 | 0.2 |
| B15 | -0.702 |
| B16 | -1.3 |
| B17 | -0.125 |
| B18 | 0.417 |
| B19 | 0.289 |

Source: the supplement of paper PMC12632987
